Results: PubChem BioAssay
Several values for one entry are separate records, joined by “and”; a condition that tells them apart may be missing. Identical values can stand only once. More than one record can exist for a structure, and the calls need not agree. Activity calls are given as the source filed them.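 The calls were made as follows, unless noted: active = inhibition at or above 50% relative to wild type and mutant plate controls; inactive = inhibition below 50%.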

Columns and labels:
[1] = inhibitors of TNFa-induced NFkB p65 translocation, primary screen, imaging, HUVEC, MLSMR starter and 10KST1 sets (AID 438;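 active = inhibition above 20% together with a positive visual image hit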;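 also: compound added about 3h40 before a 20 min TNFalpha stimulation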;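 as to inhibition: signal is the nuclear over cytoplasmic p65 intensity ratio per well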); conditions: HUVEC TNFa-induced p65 nuclear translocation; cell count: measured here: nuclei count (cytotoxicity indicator), at 2.08 µM; inhibition: at 2 µM, stronger effect = higher value, 0% TNFa-plus-vehicle, 100% no-TNFa wells
[2] = inhibitors of mutant huntingtin aggregation, primary screen, imaging, exon1htt(103Q)mCFP cells, high-content imaging (AID 483;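 active = visual image review flags a hit and inhibition of aggregation exceeds 20%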;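 also: compound exposure lasted 3 days before fixation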;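 as to nuclei count: percent of the per-plate median nuclei count of sample wells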); conditions: exon1htt(103Q)mCFP cell line, aggregate imaging, at 2 µM; inhibition of aggregation: stronger effect = higher value; nuclei count: measured here: cell count, toxicity
[3] = inhibitors of E-selectin induction by TNFa, primary screen, imaging, HUVEC, immunofluorescence, MLSMR starter and 10KST1 sets (AID 487;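 active = visually confirmed hit in the image check and inhibition above 20%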;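 as to inhibition: signal is fraction of cell area covered by stained E-selectin grains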;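 as to nuclei count: 100% = median nuclei count of all wells on the same plate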); conditions: HUVEC TNFalpha-induced E-selectin immunofluorescence imaging, at 2 µM; inhibition: stronger effect = higher value; nuclei count: measured here: cell number, toxicity
[4] = DUSP6 inhibitors restoring Erk phosphorylation by chemical complementation, primary imaging in DUSP6-transfected HeLa (AID 609;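 active = compounds giving at least 50% inhibition in the cell-based MKP-3 phosphatase rescue imaging test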;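 as to inhibition: phospho-Erk level distribution per well compared with pooled transfected vehicle control wells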); conditions: HeLa MKP-3 transfected, phospho-Erk imaging KS statistic, at 10 µM, cells stimulated with TPA for 15 min
[5] = target: Dual specificity protein phosphatase 6 (Homo sapiens) (UniProt Q16828); test: as above; conditions: HeLa MKP-3 transfected, phospho-Erk imaging KS statistic; at 10 µM; stronger effect = higher value; cells stimulated with TPA for 15 min
Sequence of Dual specificity protein phosphatase 6 (Homo sapiens) (Q16828 whole entry, looked up): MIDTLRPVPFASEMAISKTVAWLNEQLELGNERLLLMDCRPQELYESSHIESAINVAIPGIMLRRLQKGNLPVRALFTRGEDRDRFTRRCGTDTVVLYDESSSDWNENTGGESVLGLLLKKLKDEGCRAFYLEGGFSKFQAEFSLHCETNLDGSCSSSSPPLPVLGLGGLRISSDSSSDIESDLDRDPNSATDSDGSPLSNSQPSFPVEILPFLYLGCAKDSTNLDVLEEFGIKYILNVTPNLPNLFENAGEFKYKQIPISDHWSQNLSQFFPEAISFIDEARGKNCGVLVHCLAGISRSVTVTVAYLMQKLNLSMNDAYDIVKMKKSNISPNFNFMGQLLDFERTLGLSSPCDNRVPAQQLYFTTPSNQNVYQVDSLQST

[6] = target: Voltage-gated potassium channel subunit beta-2 (Rattus norvegicus) (UniProt P62483); test: KvBeta enzyme negative modulators, primary screen, biochemical, NADPH fluorescence (AID 622;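 active = fluorescence slope higher than the sample average by over 3 SD, cut at about -0.22 in these data, passing the limit was not always enough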;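 also: slope of raw intensity against log time taken from 70 to 1610 s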); conditions: recombinant KvBeta, 4-cyanobenzaldehyde reduction, at 10 µM, stronger effect = higher value
Sequence of Voltage-gated potassium channel subunit beta-2 (Rattus norvegicus) (P62483 whole entry, looked up): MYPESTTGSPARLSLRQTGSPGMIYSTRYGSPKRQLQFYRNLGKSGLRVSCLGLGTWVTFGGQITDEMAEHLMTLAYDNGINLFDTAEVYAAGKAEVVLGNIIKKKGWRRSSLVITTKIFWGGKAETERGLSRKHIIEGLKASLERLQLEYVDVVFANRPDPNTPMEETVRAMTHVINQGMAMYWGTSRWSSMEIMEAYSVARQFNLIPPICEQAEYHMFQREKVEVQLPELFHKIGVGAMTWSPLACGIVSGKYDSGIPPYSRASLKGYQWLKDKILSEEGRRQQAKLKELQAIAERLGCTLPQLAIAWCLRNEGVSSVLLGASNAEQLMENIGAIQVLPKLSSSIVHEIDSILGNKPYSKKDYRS

[7] = target: Voltage-gated potassium channel subunit beta-2 (Rattus norvegicus) (UniProt P62483); test: KvBeta positive modulators, primary screen, biochemical, NADPH fluorescence (AID 623;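 active = NADPH fluorescence slope more negative than the mean of all samples by about 3 SD, 99.7% confidence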;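 also: fluorescence intensity change per second fitted from 20 to 320 s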); conditions: Recombinant KvBeta, NADPH fluorescence decrease slope, 10 min; at 10 µM; stronger effect = lower value
[8] = target: Alpha-2C adrenergic receptor (Homo sapiens) (UniProt P18825); test: modulators of alpha2C/GIRK thallium flux, primary screen, cell-based, HEK293 alpha2C/GIRK1/2 (AID 624;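 active = fluorescence slope after compound addition differing from the mean of all screened samples at 99.7% confidence, in either direction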;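 also: slope of fluorescence ratio to pre-addition baseline per second over 15 to 24 s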); conditions: thallium flux BTC fluorescence, at 10 µM, actives lie on both sides
Sequence of Alpha-2C adrenergic receptor (Homo sapiens) (P18825 whole entry, looked up): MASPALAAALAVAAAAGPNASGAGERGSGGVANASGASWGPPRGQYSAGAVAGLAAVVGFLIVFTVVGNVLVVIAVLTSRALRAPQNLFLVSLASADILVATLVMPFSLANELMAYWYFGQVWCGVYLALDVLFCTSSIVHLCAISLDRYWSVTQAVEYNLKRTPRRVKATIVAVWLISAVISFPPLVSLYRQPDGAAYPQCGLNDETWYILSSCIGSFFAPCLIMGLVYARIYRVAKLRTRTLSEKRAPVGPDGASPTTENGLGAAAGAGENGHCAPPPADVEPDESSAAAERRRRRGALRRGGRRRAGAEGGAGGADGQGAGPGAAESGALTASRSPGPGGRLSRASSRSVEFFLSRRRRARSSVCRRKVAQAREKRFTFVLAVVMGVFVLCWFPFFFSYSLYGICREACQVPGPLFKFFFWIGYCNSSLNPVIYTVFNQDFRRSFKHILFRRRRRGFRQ

[9] = inhibitors of larval lipid processing in zebrafish, primary screen, whole organism, PED6 fluorescence, gall bladder and intestine (AID 686;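 active = a full or partial loss of lipid-probe fluorescence in the fish gall bladder, intestine or both, judged by eye; inactive = no fluorescence loss, or compound toxic to the fish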;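 also: larvae 5 to 7 days old with five fish per well; signal comes from phospholipase A2 cleavage of quenched PED6 carried via bile; overnight exposure to compound and PED6 before scoring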); conditions: Zebrafish larvae PED6 lipid processing, fluorescence scoring; screened at 20 µM (by protocol)
[10] = inhibitors of Chlamydomonas gravitaxis, primary screen, whole organism, Chlamydomonas reinhardtii, WT vs cilia-less mutant, absorbance, 96-well (AID 463189); conditions: OD600 absorbance, 2 days, at 10 µM, stronger effect = higher value;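 also: 0% = wild type cc124 cells in DMSO and 100% = ciliumless bld1 mutant cells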
[11] = inhibitors of Sendai virus-induced IRF3 signaling, primary screen, TLR/RLR signaling modifier project, cell-based, Sendai virus stimulus, luciferase, 10K MLSCN set (AID 602276;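 active = inhibition at or above 50% at 10 µM; inactive = inhibition below 50%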;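 also: firefly luciferase from ISG56 promoter only with Renilla not read in this screen; 0% = Sendai virus plus DMSO and 100% = medium plus DMSO without virus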); conditions: HEK293 RL24 IRF3 luciferase reporter, at 10 µM, stronger effect = higher value
[12] = inhibitors of poly I:C-induced TLR3 signaling, primary screen, cell-based, poly I:C stimulus, luciferase, 10K MLSCN set (AID 602277;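 active = inhibition of the reporter signal at or above 50%; inactive = inhibition below 50%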); conditions: HEK293-TLR3 RL24 IRF3 luciferase reporter, at 10 µM, stronger effect = higher value
[13] = measured here: cell density z-score
[14] = measured here: nuclear c-Myc green intensity z-score
[15] = measured here: nuclear pErk red intensity z-score, stronger effect = higher value

Compound	cell count [1]	inhibition [1]	inhibition of aggregation [2]	nuclei count [2] [%]	inhibition [3]	nuclei count [3] [%]	z-score [4, 13]	z-score [4, 14]	z-score [4, 15]	inhibition [5]	fluorescence slope [6]	NADPH fluorescence slope [7]	slope [8]	outcome [9]	inhibition [10]	inhibition [11]	inhibition [12]
C[C@@H]1C[C@H]2[C@@H]3C[C@H](F)C4=CC(=O)C=C[C@]4(C)[C@@]3(F)[C@@H](O)C[C@]2(C)[C@@]1(O)C(=O)CO	647	-3.8% (inactive)	-18.8% (inactive)	42.3	-111% (inactive)	128	-1.38	0.0959	0.878	9.37% (inactive)	-0.535 (inactive)	-3.8e-05 (inactive)	0.00526 (inactive)	inactive	-6.12% (inactive)	-11.6% (inactive)	33.6% (inactive)
CCn1cc(C(=O)NCc2ccco2)c(=O)c2cc(F)c(N3CCN(C(=O)c4ccco4)CC3)cc21	380	16.3% (inactive)	13.6% (inactive)	99.3	-117% (inactive)	118	2.14	-0.717	0.644	19.4% (inactive)	-0.279 (inactive)	2.6e-05 (inactive)	0.00489 (inactive)	inactive	-7.6% (inactive)	14.3% (inactive)	13.7% (inactive)
CC(=O)Oc1cc(C(C)C)c(OCCN(C)C)cc1C	467	-9.4% (inactive)	22.4% (inactive)	95.3	-10.4% (inactive)	108	-0.0151	0.045	-0.157	13.3% (inactive)	-0.475 (inactive)	-5.3e-05 (inactive)	0.0046 (inactive)	inactive	6.3% (inactive) and 24.6% (inactive)	15% (inactive)	49.2% (inactive)
CCCCC(=O)O[C@]1(C(=O)CO)CC[C@H]2[C@@H]3CCC4=CC(=O)CC[C@]4(C)[C@H]3[C@@H](O)C[C@@]21C	559	-9.3% (inactive)	-2.8% (inactive)	44.6	-73.8% (inactive)	120	-0.284	-0.0177	0.0777	-0.493% (inactive)	-0.554 (inactive)	-4.6e-05 (inactive)	0.00469 (inactive)	inactive	15.5% (inactive)	-1.27% (inactive)	57.4% (active)
OCCN1CCN(CCCN2c3ccccc3Sc3ccc(C(F)(F)F)cc32)CC1	606	2% (inactive)	4.9% (inactive)	91.7	-56.8% (inactive)	127	0.204	0.276	0.714	-10.4% (inactive)	-0.544 (inactive)	-5.6e-05 (inactive)	0.00393 (inactive)	active; no signal in intestine only	-10.6% (inactive) and 145% (active)	12.2% (inactive)	58.3% (active)
CC(=O)Nc1nnc(S(N)(=O)=O)s1	660	-4.8% (inactive)	-0.3% (inactive)	93.8	-29.7% (inactive)	122	-0.588	-1.08	0.272	13.3% (inactive)	-0.462 (inactive)	-6.7e-05 (inactive)	0.0054 (inactive)	active; no signal in intestine only	0.808% (inactive) and -5.65% (inactive)	-14.2% (inactive)	1.99% (inactive)
CCC1(c2ccccc2)C(=O)NCNC1=O	647	3.5% (inactive)	-10.2% (inactive)	103	-70% (inactive)	129	-0.87	2.71	-0.522	5.79% (inactive)	-0.469 (inactive)	-8.7e-06 (inactive)	0.00482 (inactive)	inactive	-4.31% (inactive) and 28.8% (inactive)	17% (inactive)	30.6% (inactive)
CN1CCN(CCCN2c3ccccc3Sc3ccc(C(F)(F)F)cc32)CC1	613	4.1% (inactive)	-9.7% (inactive)	101	-23.1% (inactive)	121	0.592	0.844	1.24	-5.24% (inactive)	-0.437 (inactive)	-1.6e-05 (inactive)	0.00437 (inactive)	inactive	35.7% (inactive) and 164% (active)	18.2% (inactive)	40.2% (inactive)
Cn1c(=O)n(CCC(=O)O)c2ccccc21	429	-3.4% (inactive)	7.9% (inactive)	96.9	-65.4% (inactive)	159	-0.862	-1.01	0.787	-9.7% (inactive)	-0.405 (inactive)	-5.3e-05 (inactive)	0.00491 (inactive)	inactive	1.78% (inactive)	16.2% (inactive)	22.9% (inactive)
COc1ccc(OC)c(C2C(C#N)=C(N)Oc3cc(C)[nH]c(=O)c32)c1 (stereo not given)	544	-31.7% (inactive)	19.9% (inactive)	88.9	-48.5% (inactive)	122	-0.908	-1.31	-0.529	-7.86% (inactive)	-0.536 (inactive)	-5e-05 (inactive)	0.00618 (inactive)	inactive	15.7% (inactive)	13.1% (inactive)	-12.4% (inactive)
